INS-1E GSIS act – primary screen for activators of insulin secretion dependent on glucose, INS-1E cells, GLuc reporter luminescence; INS-1E GLuc reporter insulin secretion, 2-3 h; activation, % at 16.6 µM; 370,000 compounds, 0.61% hits; AID 743287;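 active = lowest replicate activation of at least 40%, so every replicate reaches that level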;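 also: 0% = median of neutral control wells and 100% = median of IBMX positive control wells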
EWS-Fli inh – EWS/Fli transcriptional activity inhibition; A673 NR0B1-luciferase reporter, viability-normalised; inhibition, % at 12.6 µM; 350,000 compounds, 0.67% hits; AID 651661;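 active = mean inhibition of at least 50% after viability correction, with every replicate also passing that limit; inconclusive = mean reaches 50% but only one of two replicates passes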;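 also: firefly luciferase signal divided by Alamar Blue viability fluorescence both relative to DMSO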
miR-122 sensor – blocks miR-122 activity in Huh7 sensor cells; Huh7 miR-122 Renilla luciferase sensor, 48 h; neutral wells = 0, positive control = 100; activation (reporter increase), % at 12.5 µM; 340,000 compounds, 0.3% hits;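 active = mean replicate activation score at least 90 and every replicate individually at or above 90; inconclusive = only one of the two criteria met; inactive = neither criterion met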;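 also: higher luciferase means less miR-122 activity so hits act as miR-122 inhibitors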
Statin myotox sup – suppressors of simvastatin-induced myotoxicity in C2C12 myotubes; rescue of ATP level, % at 7.49 µM; ATP luminescence, 48 h; scaled: DMSO 0, geranylgeraniol control 100; AID 602340; 330,000 compounds, 0.78% hits;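 active = mean ATP rescue above about 67%, or every replicate alone reaching that limit, limit read from the data, passing the limit was not always enough; inconclusive = no clear call, values can overlap the other calls; inactive = mean under the limit and some replicate under it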;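 also: myotubes were challenged with 10 µM simvastatin during compound exposure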
HIV Env fusion – HIV envelope-mediated fusion inhibition; HeLa-JRFL Env/CEM21 cell fusion, luciferase; inhibition, % at 12.3 µM; 360,000 compounds, 1.1% hits; AID 651610;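 active = mean replicate inhibition score of at least 50 and every replicate individually at or above 50; inconclusive = only one of the two criteria met; inactive = mean below 50 and not all replicates reaching 50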;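 also: 0% = plate neutral controls and 100% = maraviroc near 300 nM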
PAX8 inh HTS – PAX8 transcriptional activity inhibition; RMG-I TPO-luciferase reporter, SteadyGlo, 24 h; inhibition, % at 12.6 µM; 360,000 compounds, 1.2% hits;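 active = mean replicate inhibition at least 60% with every replicate also reaching 60%; inconclusive = only one of the two criteria is met; inactive = mean below 60% and not all replicates reaching 60%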;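 also: luciferase light reporting Pax8 driven TPO promoter activity; plate controls were median of neutral control wells for no effect and mitoxantrone controls for full effect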
Numbers without * were called inactive; ? = inconclusive; / = not tested or not shown; [ ] = remark or other dose. Rows were chosen to be rich in hits. Some 3.1% of all compounds tested hit in one or more screens of this group.

SMILES	INS-1E GSIS act	EWS-Fli inh	miR-122 sensor	Statin myotox sup	HIV Env fusion	PAX8 inh HTS
C[C@@H]1CN([C@@H](C)CO)C(=O)Cc2cc(NC(=O)c3ccncc3)ccc2O[C@H]1CN(C)S(=O)(=O)c1ccc(F)cc1	4	-1	1[16.7 µM]	4	/	-16
COc1cc2c(cc1NC(=S)Nc1cccc3ccccc13)oc1ccccc12	/	/	12	15	/	/
Cc1cc(NO)c(C(C)C)cc1N=O	/	5	/	/	66*	57
Cc1ccc(OCC(O)CNC2CCCC2)c(C)c1 (configuration not stated)	/	5	0	4	-5	3
Cc1noc(C)c1S(=O)(=O)Nc1ccc2c(c1)CC(=O)N([C@H](C)CO)C[C@@H](C)[C@@H](CN(C)Cc1ccc(-c3ccccc3)cc1)O2	-15	5	5[16.7 µM]	98*	4[16.7 µM]	/
O=C(Nc1ccc2c(c1)[C@H]1C[C@H](CC(=O)N3CCOCC3)O[C@@H](CO)[C@H]1O2)Nc1ccccc1F	-2	1	4[16.7 µM]	11	-52[16.7 µM]	-24
O=C(COc1ccc(C(=O)O)cc1)Nc1cccc(C(F)(F)F)c1	14	9	-4	-8	-3	0
Cc1cc(C(=O)Nc2cccc3c2O[C@@H](CN(C)Cc2ccc(Oc4ccccc4)cc2)[C@H](C)CN([C@@H](C)CO)C3=O)n(C)n1	-35	-4	-2[16.7 µM]	-16	16[16.7 µM]	50
CN(C)c1ccc(CC(=O)N2CCCCC2c2cc(C(=O)Nc3ccccc3Cl)no2)cc1 (configuration not stated)	45*	5	-6	11	11	35
COc1ccc(-c2cc(=O)oc3cc(OC(=O)C4CCCCC4)c(Cl)cc23)cc1	-2	10	/	/	66*	-27
COc1cc([C@@H]2c3cc4c(cc3[C@@H](O)[C@H]3COC(=O)[C@H]23)OCO4)cc(OC)c1O[Si](C)(C)C(C)(C)C	-3	1	45	-1	32	47
CC(C)c1cc(NCCOCCO)n2c(nc3ccccc32)c1C#N	52*	5	/	-12	0	11
O=C(Cc1ccccn1)N1CC(=O)N2[C@@H](CO)[C@@H](c3ccc(-c4ccccc4)cc3)[C@@H]2C1	-3	-2	/	/	/	-20
CC(OC(=O)C1COc2ccccc2O1)C(=O)c1ccccc1 (configuration not stated)	48*	-3	-2	4	-5	-12
Cc1ccc(C(=O)N2CCN3C(=O)c4ccccc4C23c2ccccc2)cc1 (configuration not stated)	42*	14	/	-5	11	4
COc1cccc(CNC(=O)[C@@H]2[C@@H](CO)[C@@H]3Cn4c(ccc(C5=CCCCC5)c4=O)[C@H]2N3)c1	7	4	-1[16.7 µM]	19	/	-3
O=C(Nc1ncn[nH]1)c1ccccc1O	14	-1	-6	-5	1	-7
C[C@H](O)C#Cc1ccc2c(c1)O[C@@H](CN(C)Cc1cncnc1)[C@H](C)CN([C@@H](C)CO)S2(=O)=O	23	-10	-1[16.7 µM]	-16	-2[16.7 µM]	16
CCOc1ccccc1CNS(=O)(=O)c1cnc[nH]1	44*	4	-3	-1	4	-4
O=C(NCc1ccccn1)[C@H]1[C@H](CO)[C@H]2Cn3c(cccc3=O)[C@@H]1N2CC1CCCC1	2	-3	/	/	/	/
Clc1ccc(CSc2nnc(Cn3cnc4ccccc43)o2)cc1	/	/	-12	3	87*	33
O=C(NC1CCCc2ccccc21)c1ccc(=O)[nH]c1 (configuration not stated)	15	/	3	2	/	/
Cn1cnc(S(=O)(=O)N2C[C@H](O)COC[C@H]3O[C@@H](CC(=O)NC4CCCC4)CC[C@@H]32)c1	5	8	87[16.7 µM]	9	/	-11
Cc1ccccc1OCC(=O)NNC(=O)Nc1ccccc1	-3	-5	/	/	-2	6
COCc1[nH]nc2c1C(c1ccc(F)cc1)N(Cc1ccccc1)C2=O (configuration not stated)	16	-1	/	/	77*	24
SMILES	INS-1E GSIS act	EWS-Fli inh	miR-122 sensor	Statin myotox sup	HIV Env fusion	PAX8 inh HTS
C=CCC[C@H](Cc1ccc(F)cc1)C(=O)OC[C@@H](Cc1c[nH]c2ccccc12)NC(=O)[C@@H](CC=C)CC(=O)N[C@@H](CO)Cc1ccccc1	/	-2	-24	18	-2	78*
CCC(=O)N1CC2(C1)CN(S(C)(=O)=O)[C@H](CO)c1[nH]c3cc(OC)ccc3c12	25	10	/	/	/	/
COc1ccc(S(=O)(=O)N(C)C[C@H]2OCCCC[C@@H](C)Oc3ccc(NS(C)(=O)=O)cc3C(=O)N([C@@H](C)CO)C[C@@H]2C)cc1	-6	-8	15[16.7 µM]	/	-3[16.7 µM]	-9
Cc1ccc(CS(=O)(=O)c2ncc(Cl)c(C(=O)Nc3nnc(C(C)C)s3)n2)cc1	10	70*	17	-87	7	28
Cc1ccccc1S(=O)(=O)N1CC[C@@H]2[C@H](CO)Nc3ccc(-c4ccc(F)cc4)cc3[C@@H]21	2	-1	1[16.7 µM]	1	/	14
COc1ccccc1-c1ccc2c(c1)[C@H]1[C@H](CCN1S(=O)(=O)c1ccccc1F)[C@@H](CO)N2	-23	8	45[16.7 µM]	6	/	53
COc1ccc(CNC(=O)c2nc(S(=O)(=O)Cc3ccccc3)ncc2Cl)cc1	59*	/	-2	-71	31	36
CCN1C(=O)[C@H]2[C@@H](c3ccc(C)cc3)N3C(=O)N(c4cccc(Cl)c4)C(=O)[C@@]3(CC(C)C)[C@H]2C1=O	-5	4	0	1	9	7
Cc1ccc(SCCNC(=O)c2ccc(C)c(S(=O)(=O)Nc3cccc(C)c3)c2)cc1	-33	/	105*	49	/	/
NC(Cc1ccc(C(F)(F)F)cc1)c1csc(NC(=O)NCCc2ccccc2)n1 (configuration not stated)	5	?	/	-113	66*	-47
Cn1cccc1C(=O)C(=O)Nc1ccc(Cl)cc1	/	/	-2	93*	/	/
CCCCOCCCNC(=O)C[C@@H]1C[C@@]2(C(=O)OCC)CCC=C2N(Cc2ccc3c(c2)OCO3)C1=O	-50	2	/	/	-30	10

Bioassay records as filed in PubChem BioAssay.
